The text below walks through data of PubChem BioAssay.

A short description of test [1]: StAR promoter reporter inhibitors, counter-screen for LRH-1 inverse agonist project, cell-based, luminescence, high throughput (AID 651611; in the data active = inhibition above about 28%). Conditions: StAR promoter luciferase reporter counterscreen, at 3.6 µM, stronger effect = higher value.
Test [2] concerns the target Nuclear receptor subfamily 5 group A member 2 (Homo sapiens) (UniProt O00482). Description: NR5A2 activity suppression in reporter cells – cell-based, luminescence, confirmation (AID 651613; in the data active = inhibition above about 42%;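 note: HEK293T cells co-transfected with LRH-1 and StAR promoter luciferase reporter; 0% = vehicle wells and 100% = parental cells lacking receptor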). The settings on record: cell-based LRH-1 luciferase reporter, inverse agonism; at 3.6 µM; stronger effect = higher value.
Test [3] has as its target Steroidogenic factor 1 (Homo sapiens) (UniProt Q13285). Nature of the test: inverse agonism at SF1 nuclear receptor – cell-based, luminescence, high throughput, counter-screen for LRH-1 inverse agonist project (AID 651614; in the data active = inhibition above about 44%;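 note: cells cotransfected with StAR promoter reporter and SF1 expression vector; 0% = vehicle on cells with receptor and 100% = vehicle on cells lacking receptor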). Conditions: cell-based SF1 luciferase reporter, at 3.6 µM, stronger effect = higher value.
Test [4] in a line: compounds suppressing VP16-driven luciferase signal – cell-based, luminescence, high throughput, counter-screen for LRH-1 inverse agonist project (AID 651615). The settings on record: Gal4-VP16 luciferase reporter cells, at 3.6 µM, stronger effect = higher value.

Values without a mark were called inactive. Calls of active or inactive are those of the source. Cut-off read from the data, not from the text of the source, unless noted: active = inhibition above about 33%; inactive = the rest.

Nuclear receptor subfamily 5 group A member 2 (Homo sapiens), sequence (O00482 whole entry, looked up): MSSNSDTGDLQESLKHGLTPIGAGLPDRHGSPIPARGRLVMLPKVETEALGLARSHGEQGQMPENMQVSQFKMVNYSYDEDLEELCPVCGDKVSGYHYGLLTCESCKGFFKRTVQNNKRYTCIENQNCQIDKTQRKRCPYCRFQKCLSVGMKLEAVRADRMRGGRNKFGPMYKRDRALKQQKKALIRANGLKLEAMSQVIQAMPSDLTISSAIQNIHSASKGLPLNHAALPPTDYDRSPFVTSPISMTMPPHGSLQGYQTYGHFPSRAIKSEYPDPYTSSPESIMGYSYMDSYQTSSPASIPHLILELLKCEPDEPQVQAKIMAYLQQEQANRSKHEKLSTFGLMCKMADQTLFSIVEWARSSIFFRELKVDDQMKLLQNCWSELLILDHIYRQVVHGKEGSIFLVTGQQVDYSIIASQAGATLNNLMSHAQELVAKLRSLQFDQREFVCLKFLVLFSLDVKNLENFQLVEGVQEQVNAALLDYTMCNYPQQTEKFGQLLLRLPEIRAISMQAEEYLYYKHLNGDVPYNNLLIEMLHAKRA
Steroidogenic factor 1 (Homo sapiens), sequence (Q13285 whole entry, looked up, the tested form may be a part): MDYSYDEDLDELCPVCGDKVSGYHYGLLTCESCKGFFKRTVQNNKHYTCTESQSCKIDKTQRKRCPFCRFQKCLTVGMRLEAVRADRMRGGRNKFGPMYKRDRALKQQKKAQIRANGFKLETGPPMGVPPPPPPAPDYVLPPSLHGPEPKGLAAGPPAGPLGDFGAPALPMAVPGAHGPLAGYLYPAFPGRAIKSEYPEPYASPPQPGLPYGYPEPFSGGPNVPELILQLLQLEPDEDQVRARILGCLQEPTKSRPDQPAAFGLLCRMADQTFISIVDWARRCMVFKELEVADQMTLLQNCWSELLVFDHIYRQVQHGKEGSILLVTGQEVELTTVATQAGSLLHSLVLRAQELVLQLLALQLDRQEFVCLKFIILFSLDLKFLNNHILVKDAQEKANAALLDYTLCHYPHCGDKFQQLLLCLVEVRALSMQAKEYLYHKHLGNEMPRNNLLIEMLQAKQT

Consider `NC1=CC(=O)C(=O)c2ccccc21`, for which the inhibition in test [1] was 29.2% (active); in test [2], 54.9% (active); in test [3], 47% (active); in test [4] it was -6.09%.

Consider `O=C1/C(=C\c2ccc(Cl)c(Cl)c2)CN(C(=O)CCN2CCOCC2)C/C1=C/c1ccc(Cl)c(Cl)c1`, for which the inhibition in test [1] is 67.9% (active); in test [2] it was 93.2% (active); in test [3], 92.9% (active); in test [4], 79% (active).

`CCCCCCCN(C(=O)CCl)c1ccccc1C`: the inhibition in test [1] was 21%; in test [2] it was 49.9% (active); in test [3] it was 42.9% (active); in test [4] it was -8.25%.

`COc1ccc(CCNC(=O)CSc2nn3c(=O)c(C)nnc3s2)cc1OC`: the inhibition is 8.26% in test [1], 57.5% (active) in test [2], 47.2% (active) in test [3] and -10.1% in test [4].

For `CCOc1ccc(OCCN2C(=O)NC(Cc3c[nH]c4ccccc34)C2=O)cc1` (centres undefined), the inhibition in test [1] is 13.2%; in test [2] it was 54.9% (active); in test [3] it was 58.2% (active); in test [4], 4.66%.

Consider `Cc1ccc(C)c(NC(=O)CSc2nc3[nH]ncc3c(=O)[nH]2)c1`, for which the inhibition in test [1] is 6.04%; in test [2], 58.1% (active); in test [3] it was 56% (active); in test [4], 7.57%.

For `CN(C)CCNC(=O)c1cccc2nc3cccc(F)c3nc12`, the inhibition in test [1] was 63.9% (active); in test [2], 81.5% (active); in test [3] it was 72.1% (active); in test [4] it was 55% (active).

For `CCCCNC(=O)COC(=O)c1c2c(nc3ccccc13)/C(=C/c1cccs1)CC2`, the inhibition in test [1] is 11.2%; in test [2], 58% (active); in test [3], 26.4%; in test [4], 37.3% (active).

Turning to `O=C(COC(=O)c1ccccc1O)Nc1ccc(N2CCOCC2)cc1`, the inhibition in test [1] is 0.71%; in test [2], 59.3% (active); in test [3], 60.4% (active); in test [4], -1.07%.

As for `NC(=O)C1CCN(C(=O)COc2ccc3c4c(c(=O)oc3c2)CCCC4)CC1`, the inhibition is 12.7% in test [1], 59.3% (active) in test [2], 50.3% (active) in test [3] and -6.57% in test [4].

`CC(=O)Nc1cccc(-c2cc(NC=O)c3ncc(-c4cccc(C(C)=O)c4)n3c2)c1`: the inhibition in test [1] is 29.1% (active); in test [2], 57.6% (active); in test [3], 53.2% (active); in test [4], -34.5%.

In the case of `O=C(OCC(=O)N1CCN(c2ccccc2)CC1)c1ccc2ccccc2n1`, the inhibition is 9.44% in test [1], 33% in test [2], 22.3% in test [3] and 2.06% in test [4].

On to `O=C(N/N=C/c1ccc([N+](=O)[O-])o1)c1ccc2c(c1)OCO2`, for which the inhibition in test [1] was 37.2% (active); in test [2], 78.3% (active); in test [3], 91.2% (active); in test [4], -5.58%.

On to `O=C(Nc1ccc(C(=O)N2CCOCC2)cc1)c1cccc([N+](=O)[O-])c1`, for which the inhibition in test [1] was 1.39%; in test [2] it was 48.4% (active); in test [3], 41.9%; in test [4], -0.69%.

Turning to `COCC(=O)NC1CCN(CC(=O)Nc2ccc(OC)cc2[N+](=O)[O-])CC1`, the inhibition in test [1] was 14.2%; in test [2] it was 60.2% (active); in test [3], 60.8% (active); in test [4], -2.25%.

In the case of `CCOC(=O)c1c(N)n(CCOC(=O)c2cccs2)c2nc3ccccc3nc12`, the inhibition in test [1] is 0.69%; in test [2], 21.6%; in test [3], 23.7%; in test [4], -11.6%.

Turning to `CC(C)NC(=O)CN1CCN(C(=O)CCl)CC1`, the inhibition in test [1] was 1.19%; in test [2], 52.8% (active); in test [3], 27.2%; in test [4], 7.31%.

`COC(=O)c1ccc(NC(=O)CSc2nncn2-c2cccnc2)cc1`: the inhibition in test [1] is -6.12%; in test [2], 44.6% (active); in test [3] it was 34.3%; in test [4], 0.63%.

`COc1cccc(C(C)(O)c2nc(-c3ccc(S(C)(=O)=O)cc3)cs2)c1` (centres undefined): the inhibition in test [1] is 7.7%; in test [2], 58.2% (active); in test [3] it was 62.1% (active); in test [4], 24%.

As for `COc1ccccc1NC(=O)CN1CCN(CC(=O)Nc2ccc3c(c2)OCO3)CC1`, the inhibition in test [1] is 7.22%; in test [2] it was 54.4% (active); in test [3], 50.7% (active); in test [4], 0.21%.

As for `S=C(NCCc1ccccc1)Nc1cccc2cnccc12`, the inhibition in test [1] was -5.25%; in test [2], 45.1% (active); in test [3], 47.5% (active); in test [4], 42.3% (active).

For `COC(=O)c1ccc(NC(=O)CSc2nn3c(=O)c(C)nnc3s2)cc1`, the inhibition in test [1] is 5.82%; in test [2] it was 61.3% (active); in test [3], 56.4% (active); in test [4] it was -11.6%.

For the compound `COc1cc(C)c(C(=O)Oc2cc(C)c(C(=O)O)c(O)c2C)c(O)c1C`, the inhibition in test [1] is 14.9%; in test [2] it was 73.8% (active); in test [3], 70.7% (active); in test [4] it was -10.6%.

As to `O=C(CSc1nncc(=O)[nH]1)Nc1cccc([N+](=O)[O-])c1`, the inhibition in test [1] is 11.7%; in test [2], 57.3% (active); in test [3] it was 53.2% (active); in test [4] it was 8.83%.

Take `COc1ccc(NC(=O)CN2C(=O)C(C)SC(C)C2=O)c(OC)c1` (centres undefined): the inhibition in test [1] was 4.55%; in test [2], 44% (active); in test [3], 49% (active); in test [4], 11.3%.

On to `O=C(c1cc(COc2cccc3cnccc23)on1)N1CCCC(CCCO)C1` (centres undefined), for which the inhibition in test [1] was 35.4% (active); in test [2], 66.4% (active); in test [3], 70.5% (active); in test [4] it was 63.5% (active).
